Experimental data reported in PubChem BioAssay (NCATS).
Results filed as inconclusive are left out. A call without a number means that no potency is given here. Calls of active or inactive are those of the source. The call rests on the fitted dose curve; in most records, active means well fitted cell-killing curve with a large enough effect; inconclusive means small, poorly fitted or top-dose-only effect, or effect the other way; inactive means no such curve, though single readings can be large or run the other way.

Assay: qHTS of pediatric cancer cell lines to identify multiple opportunities for drug repurposing: Confirmatory screen for MG 63 (6-TG R) cells (AID 1347119); further: nearly all actives have a fitted effect of over 55% in size
Details: MG-63 (6-TG resistant) osteosarcoma viability; series mostly up to 45.9 µM
Summary of the method: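 Cells (500-1,000/well) in growth media were settled 5 h at 37 degrees C, then given compounds for 48 h. Viability was read as CellTiter-Glo luminescence. Primary runs used MIPE at 11 points (0.78 nM-46 µM) and NPC at 8 points (0.59 nM-46 µM); follow-ups used 11 points.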
Potency means the concentration at half of the fitted maximal effect.

**Q.** Which Potency does the source give for `CC1C(=O)OC2C(O)C34C5CC(C(C)(C)C)C36C(OC(=O)C6O)OC4(C(=O)O5)C12O` (configuration not stated) here?
**A.** inactive

**Q.** For `FC(F)(F)c1ccc(C=Cc2nc(COc3ccc(CCCCn4ccnn4)cc3)co2)cc1`, which Potency is on record?
**A.** 261 nM (active)

**Q.** With `CN(C)CC[C@H](CSc1ccccc1)Nc1ccc(S(=O)(=O)NC(=O)c2ccc(N3CCN(Cc4ccccc4-c4ccc(Cl)cc4)CC3)cc2)cc1[N+](=O)[O-]` as the compound, how does the Potency read?
**A.** 1470 nM (active)

**Q.** With `Cc1ccc(C(=O)N(CCCN)[C@@H](c2nc3cc(Cl)ccc3c(=O)n2Cc2ccccc2)C(C)C)cc1` as the compound, how does the Potency read?
**A.** 75.9 nM (active)

**Q.** For `C[C@H](c1ccc(F)cc1CCCC(=O)O)N(c1cc(F)ccc1F)S(=O)(=O)c1ccc(Cl)cc1`, which Potency is on record?
**A.** inactive

**Q.** With `CO[C@H]1/C=C\O[C@@]2(C)Oc3c(C)c(O)c4c(O)c(c5c(nc6cc(C)ccn65)c4c3C2=O)NC(=O)C(C)=CC=C[C@H](C)[C@H](O)[C@@H](C)[C@@H](O)[C@@H](C)[C@H](OC(C)=O)[C@H]1C` as the compound, how does the Potency read?
**A.** inactive

**Q.** For `NC(N)=Nc1nc(CSCCC(N)=NS(N)(=O)=O)cs1`, which Potency is on record?
**A.** inactive

**Q.** For `COC(=O)[C@H](c1ccccc1Cl)N1CCc2sccc2C1`, which Potency is on record?
**A.** inactive

**Q.** Which Potency does the source give for `CO[C@H]1/C=C\O[C@@]2(C)Oc3c(C)c(O)c4c(O)c(c(C=NN5CCN(C6CCCC6)CC5)c(O)c4c3C2=O)NC(=O)C(C)=CC=C[C@H](C)[C@H](O)[C@@H](C)[C@@H](O)[C@@H](C)[C@H](OC(C)=O)[C@H]1C` here?
**A.** inactive

**Q.** Which Potency does the source give for `CON(C)C(=O)N1N=C(c2cc(F)ccc2F)S[C@]1(CCCN)c1ccccc1` here?
**A.** 20.8 nM (active)

**Q.** With `CCC[C@H](N[C@@H](C)C(=O)N1[C@@H]2CCCC[C@H]2C[C@H]1C(=O)O)C(=O)OCC` as the compound, how does the Potency read?
**A.** inactive

**Q.** Which Potency does the source give for `CC1=C(CC(=O)O)c2cc(F)ccc2C1=Cc1ccc(S(C)=O)cc1` (configuration not stated) here?
**A.** inactive

**Q.** Which Potency does the source give for `CC[C@]1(O)C[C@H]2CN(CCC3=c4ccccc4=N[C]3[C@@](C(=O)OC)(c3cc4c(cc3OC)N(C)[C@H]3[C@@](O)(C(N)=O)[C@H](O)[C@]5(CC)C=CCN6CC[C@]43[C@@H]65)C2)C1` here?
**A.** 261 nM (active)

**Q.** Which Potency does the source give for `CC1(COc2ccc3c(c2)ncn3-c2ccc3cccc(N4CCC(N)CC4)c3n2)COC1` here?
**A.** inactive

**Q.** Which Potency does the source give for `O=c1[nH]nc(OCCCc2ccc(Cl)cc2)c(NCc2cccnc2)c1Br` here?
**A.** 5220 nM (active)

**Q.** Which Potency does the source give for `C[C@@]1(C(=O)Nc2ccc(F)nc2)CCCN1c1nc(Nc2cc(C3CC3)[nH]n2)c2cccn2n1` here?
**A.** 104 nM (active)

**Q.** Which Potency does the source give for `CC1CNc2c(cccc2S(=O)(=O)N[C@@H](CCCN=C(N)N)C(=O)N2CC[C@@H](C)C[C@@H]2C(=O)O)C1` (some centres not stated) here?
**A.** inactive

**Q.** With `CC(C)CN(C[C@H](O)[C@H](Cc1ccccc1)NC(=O)O[C@H]1CCOC1)S(=O)(=O)c1ccc(N)cc1` as the compound, how does the Potency read?
**A.** 8270 nM (active)

**Q.** For `Cc1c(C(=O)Nc2ccc(N3C[C@@H](C)O[C@@H](C)C3)nc2)cccc1-c1ccc(OC(F)(F)F)cc1`, which Potency is on record?
**A.** 10400 nM (active)

**Q.** Which Potency does the source give for `C=C1[C@H](n2cnc3c(=O)[nH]c(N)nc32)C[C@H](O)[C@H]1CO` here?
**A.** inactive

**Q.** For `C[C@@H]1[C@H](O)[C@@H](C)C=CC=CC=CC=CC=CC=CC=C[C@H](O[C@@H]2O[C@H](C)[C@H](O)[C@H](N)[C@@H]2O)C[C@@H]2O[C@](O)(C[C@@H](O)C[C@@H](O)[C@H](O)CC[C@@H](O)C[C@@H](O)CC(=O)O[C@H]1C)C[C@H](O)[C@@H]2C(=O)O`, which Potency is on record?
**A.** inactive

**Q.** With `Cc1cnc(-c2cc(N3CCN(C(=O)CCS(C)(=O)=O)CC3)ncc2Cl)c(C)c1` as the compound, how does the Potency read?
**A.** inactive

**Q.** For `CN1CCN(c2ncc(-c3cc(Cl)cc(Cl)c3Cl)c(N)n2)CC1`, which Potency is on record?
**A.** inactive

**Q.** Which Potency does the source give for `CCC(=O)OCC(=O)[C@@]1(OC(=O)CC)[C@@H](C)C[C@@H]2[C@H]3CCC4=CC(=O)C=C[C@]4(C)[C@@]3(F)[C@@H](O)C[C@@]21C` here?
**A.** inactive

**Q.** Which Potency does the source give for `C[C@@H]1C[C@H]2[C@@H]3CCC4=CC(=O)C=C[C@]4(C)[C@@]3(F)[C@@H](O)C[C@]2(C)[C@@]1(O)C(=O)CO` here?
**A.** inactive

**Q.** With `COc1ccc(-c2ccc3ncc4c(c3c2)n(-c2ccc(N3CCNCC3)c(C(F)(F)F)c2)c(=O)n4C)cn1` as the compound, how does the Potency read?
**A.** 32.9 nM (active)

**Q.** With `N#CC(=C1Nc2ccccc2S1)c1ccnc(OCc2ccc(CN3CCOCC3)cc2)n1` as the compound, how does the Potency read?
**A.** inactive
